A short description of the assay: Clonogenic survival assay for Identifying a Potential Treatment of Ataxia-Telangiectasia:SAR for Probe. As to conditions: ATM-null F2111 fibroblasts, NCS clonogenic survival, 14 d. The text has this: NIH Chemical Genomics Center [NCGC] NIH Molecular Libraries Probe Centers Network [MLPCN] MLPCN Grant: MH089030-01 Assay Submitter (PI): Wei Zheng and Yosef Shiloh Ataxia-telangiectasia (A-T) is a devastating and progressive disease for which, there is no cure. Although A-T is a multisystem disease, it is stereotyped characterized by its neurological symptoms such as truncal ataxia, due to cerebellar cortical degeneration of the Purkinje and granule cells. Other symptoms of A-T are telangiectasias (dilated blood vessels), primary immunodeficiency, marked sensitivity to ionizing radiation (IR), chromosomal instability and predisposition to cancer. The underlying genetic cause of A-T is null mutations in the ATM (A-T mutated) gene. ATM is a nuclear serine/threonine kinase that functions as a master regulator of the cellular responses to double strand breaks (DSBs) in the DNA. Upon activation by DSBs, ATM phosphorylates a plethora of downstream targets, including KAP-1 on […]. KAP-1 phosphorylation occurs shortly in response to DSBs and mediates global chromatin relaxation, which facilitates DSB repair. To screen for small molecules that will compensate for the loss of ATM in cells derived from A-T patients, we monitored KAP-1 phosphorylation as a readout for ATM-like activity using an AlphaLISA assay. Active compounds should protect the A-T cells from the damage by NCS treatment and form normal colonies.
ATM null (F2111) cells are treated with various doses of the radiomimetic drug neocarzinostatin (NCS) and plated at densities of 200-5000 cells/[…]. 24 hr later the cells were either treated or not treated with Rottlerin, and 30 min later NCS was added for an additional 30 minutes. Then the medium was replaced with fresh medium and plates were incubated for 14 days until colonies could be visualized. After fourteen days, the cultures are fixed and stained and colonies scored manually. Colony survival in absence of NCS was normalized to 100% survival for each compound concentration.

Active and inactive are the calls of the source. The rule behind the calls is not given here.

The source of these data is PubChem BioAssay AID504376 (National Center for Advancing Translational Sciences (NCATS), 2011).

In the case of `CC(=O)c1c(O)c(C)c(O)c(Cc2c(O)c3c(c(C(=O)/C=C/c4ccccc4)c2O)OC(C)(C)C=C3)c1O`, the survival reads like this: (at 30 µM, stronger effect = higher value) 43% (active); (measured here: 10 ng/ml NCS, no compound) 35%; (measured here: 20 ng/ml NCS, at 30 µM, stronger effect = higher value) 33%; (measured here: 40 ng/ml NCS, at 30 µM, stronger effect = higher value) 15%.
